Assay outcomes: PubChem, several laboratories
TMEM16A act: mouse TMEM16A channel activation, primary screen; Q8BHY3; HEK293 TMEM16A/YFP-H148Q/I152L, iodide quench fluorescence; active compounds read low; B-score at 10 µM; hit rate 0.3% among 340,000; AID 623877;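 active = fluorescence-ratio B-score plate-corrected deviation score at least 3 library SD below zero, with starting fluorescence score within 5 deviations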;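 note: channel opened by trigger with iodide after compound preincubation; score built on the fluorescence ratio of max minus min over baseline; more negative score means more quench and so TMEM16A activation or potentiation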
CHT allo act: allosterically activates the human high affinity choline transporter | CHT-expressing cells, membrane potential dye, choline EC20; active compounds read high; LV-AA mutant CHT in HEK293 cells | hit rate 0.49% among 310,000 | B-score at 10 µM;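 active = initial fluorescence not abnormally high and integrated response B-score, plate-corrected, over 3 SD above library mean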
CHT block: inhibits the human high affinity choline transporter | Q9GZV3 | CHT-expressing cells, membrane potential dye, choline response; active compounds read low | B-score at 10 µM | hit rate 0.86% among 310,000;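 active = B-score over 3 SD under the library average, and starting fluorescence ratio not unusually high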;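 note: choline stimulus applied at its EC90 after an EC20 pre-addition; B-score computed on integrated fluorescence ratio after choline addition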
HDAC3 inhib: blocks human histone deacetylase 3. AID 2718. inhibition, % at 8.3 µM. hit rate 0.15% among 320,000. recombinant HDAC3, fluorogenic peptide/trypsin coupled, fluorescence; in the data active = inhibition above about 26%, passing the limit was not always enough; inconclusive = no clear call, values can overlap the other calls
PHOSPHO1 inh: inhibitors of human PHOSPHO1 phosphatase | Q8TCT1 | recombinant PHOSPHO1, absorbance phosphatase assay | inhibition, % at 13.3 µM | hit rate 1.1% among 290,000 | AID 1565; in the data active = inhibition above about 60%
Target sequence (Q8TCT1 whole entry, looked up): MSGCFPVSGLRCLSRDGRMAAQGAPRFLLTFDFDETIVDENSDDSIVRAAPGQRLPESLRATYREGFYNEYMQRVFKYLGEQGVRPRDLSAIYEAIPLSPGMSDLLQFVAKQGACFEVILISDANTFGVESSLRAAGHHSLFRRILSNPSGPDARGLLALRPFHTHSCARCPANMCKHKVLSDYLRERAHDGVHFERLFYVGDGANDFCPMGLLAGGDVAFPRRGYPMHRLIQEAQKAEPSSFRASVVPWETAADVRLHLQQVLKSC
TMEM16A inh: inhibitors of mouse TMEM16A calcium-activated chloride channel; Q8BHY3; HEK293 TMEM16A/YFP iodide influx fluorescence, ionomycin; normalized B-score (activity score, 25-100; higher = stronger inhibition) at 10 µM; hit rate 1.2% among 310,000;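 active = ratio plate-corrected score three or more library SD toward inhibition, starting fluorescence score within five deviations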;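 note: score derived from kinetic fluorescence span divided by baseline fluorescence per well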
Starred values were filed as active, the others as inactive; i = inactive; ? = inconclusive; . = not tested or not shown. An excerpt weighted towards active compounds, which were near 3.2% of everything screened.

SMILES	TMEM16A act	CHT allo act	CHT block	HDAC3 inhib	PHOSPHO1 inh	TMEM16A inh
COC(=O)c1ccc(N2C(=O)CC(Sc3n[nH]c(C)n3)C2=O)cc1 (stereo not drawn)	i	i	i	-1.4	84.9*	i
Cc1ccc(-c2nc(CSCC(=O)N3CCN(c4ccccn4)CC3)c(C)o2)cc1	i	i	i	-0.7	38.3	25*
Cc1ccc(C)c(OCc2cc(C(=O)NC(C)c3cnn(C)c3)no2)c1 (stereo not drawn)	i	i	i	2.3	38.5	i
C[C@H](NC(=O)c1[nH]cnc1C(=O)Nc1ccc(CNC(=O)OC(C)(C)C)cc1)C(=O)OCc1ccccc1	i	i	i	3.8	20.4	100*
CC(Sc1nnc2c(n1)[nH]c1ccccc12)C(=O)N(C)C1CCCCC1 (stereo not drawn)	i	i	i	16.2	26.5	100*
CC(=O)[C@@]1(O)CC[C@H]2[C@@H]3CCC4=CC(=O)CC[C@]4(C)[C@H]3[C@@H](O)C[C@@]21C	i	i	-6.63*	5.0	6.0	100*
NC(=O)SCC(=O)Nc1cccc(Cl)c1	i	i	i	39.1*	31.1	i
O=C(CCCNC(=O)c1ccc(Cl)cc1)Nc1ncccc1O	i	i	i	16.7	46.6	i
O=C1CC(N2CCN(c3ccc(O)cc3)CC2)C(=O)N1Cc1cccs1 (stereo not drawn)	i	i	i	-3.5	-10.1	i
CCc1n[nH]c(=O)c2cc3cc(OC)ccc3n12	i	i	i	-3.0	14.0	i
CN1c2ccsc2C(O)=C(C(=O)Nc2ccccc2)S1(=O)=O	i	i	i	5.5	-11.3	i
CC(=O)N1CCc2c(sc(NC(=O)CS(=O)(=O)c3ccc(F)cc3)c2C(N)=O)C1	i	i	i	.	.	i
Cc1ccc(NC(=O)c2sc3ncn(CC(=O)N4CCN(c5ccccn5)CC4)c(=O)c3c2C)cc1Cl	i	i	i	-4.6	63.6*	i
COc1ccc(C2CC(c3ccccc3)=NN2c2ccc(S(N)(=O)=O)cc2)cc1OC (stereo not drawn)	-6.08*	i	i	-19.6	32.2	i
Brc1ccc(CSc2nnc(-c3cccnc3)o2)cc1	i	i	-6.28*	-6.1	47.7	i
Nc1ccn(C2CCCO2)c(=O)n1 (stereo not drawn)	i	.	.	.	.	.
COc1ccc(C(=O)N2CCN(C(=O)CC(C)C)CC2)cc1OC	i	i	i	-8.8	-10.5	i
COCCCNC(=S)Nc1ccccc1[N+](=O)[O-]	i	i	i	7.3	60.0*	i
Cc1cc(C)c(NC(=O)CN2CCN(C)CC2)c(C)c1	i	i	i	3.5	-5.3	i
CC(C)[C@H](NS(=O)(=O)c1cccc(Cl)c1)C(=O)OCC(=O)N1CCN(c2ccccc2)CC1	i	i	i	9.8	0.3	i
Cc1ccc(OCC(=O)c2ccc3c(c2)CCCC3)cc1C	i	i	i	-1.0	25.4	i
CCN(C(=O)COC(=O)CNC(=O)C1CCCCC1)c1ccccc1	i	.	.	.	.	.
CCc1ccccc1N1CSC2=C(C#N)C(c3cc(OC)c(OC)cc3OC)CC(=O)N2C1 (stereo not drawn)	i	i	i	9.9	5.8	i
COCCNC(=S)Nc1ccc(Cl)c(Cl)c1	i	i	i	2.6	64.3*	i
CCOC(=O)c1c(N)sc(C(N)=O)c1C	i	i	i	4.3	-2.4	i
Cc1cc(NC2CCCCC2)nc(NCc2ccccc2)n1	i	i	i	1.7	-7.4	100*
COc1cccc(C(=O)CN2CCN(S(=O)(=O)c3cccc([N+](=O)[O-])c3)CC2)c1	i	i	i	-0.2	4.1	i
